Data reported in PubChem BioAssay AID1159580 (chemical genetic matrix, 2015).
Screen size: about 5,500 compounds; about 2,000 (36%) were called active. Roughly 18% stayed inconclusive and do not appear here. No stated cut-off is given here; in the data, active means normalized growth mostly below about 0.91 (no sharp cut-off); inconclusive means no clear call, values can overlap the other calls; inactive means mostly above about 0.92. This is one part of the list.

Test: chemical genetic growth profiling, strain panel (AID 1159580);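 further: tested at 20 µM; growth read once vehicle control cultures reached saturation at 30 °C; 1 = growth at the plate median or of vehicle wells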
Conditions: growth OD

Measured: normalized growth

Oc1ccc(Cl)cc1Cc1cc(Cl)ccc1O
active: S. cerevisiae deletion strains, locus YJR075W, strain HOC1, stronger effect = lower value 0.0746 | S. cerevisiae deletion strains, locus YKL009W, strain mrt4, stronger effect = lower value 0.092 | S. cerevisiae deletion strains, locus YKL068W, stronger effect = lower value 0.101 | S. cerevisiae deletion strains, locus YKL085W, strain MDH1 (second series), stronger effect = lower value 0.0549 | S. cerevisiae deletion strains, locus YKL085W, strain MDH1, stronger effect = lower value 0.0549 | S. cerevisiae deletion strains, locus YKL160W, strain elf1, stronger effect = lower value 0.0693 | S. cerevisiae deletion strains, locus YKL190W, strain CNB1, stronger effect = lower value 0.0512 | S. cerevisiae deletion strains, locus YKR001C, strain vps1, stronger effect = lower value 0.0604 | S. cerevisiae deletion strains, locus YKR026C, strain gcn3, stronger effect = lower value 0.13 | S. cerevisiae deletion strains, locus YKR091W, strain srl3, stronger effect = lower value 0.0642 | S. cerevisiae deletion strains, locus YLL001W, strain dnm1, stronger effect = lower value 0.113 | S. cerevisiae deletion strains, locus YLL026W, stronger effect = lower value 0.0579 | S. cerevisiae deletion strains, locus YLL041C, strain sdh2, stronger effect = lower value 0.0645 | S. cerevisiae deletion strains, locus YLR027C, strain aat2, stronger effect = lower value 0.0566 | S. cerevisiae deletion strains, locus YLR039C, strain RIC1, stronger effect = lower value 0.0807 | S. cerevisiae deletion strains, locus YLR058C, strain SHM2, stronger effect = lower value 0.0611 | S. cerevisiae deletion strains, locus YLR102C, strain apc9, stronger effect = lower value 0.0602 | S. cerevisiae deletion strains, locus YLR113W, strain HOG1, stronger effect = lower value 0.165 | S. cerevisiae deletion strains, locus YLR221C, strain rsa3, stronger effect = lower value 0.0636 | S. cerevisiae deletion strains, locus YLR258W, strain gsy2, stronger effect = lower value 0.0643 | S. cerevisiae deletion strains, locus YLR262C, strain YPT6 (second series), stronger effect = lower value 0.0751 | S. cerevisiae deletion strains, locus YLR262C, strain YPT6, stronger effect = lower value 0.101 | S. cerevisiae deletion strains, locus YLR268W, strain sec22, stronger effect = lower value 0.0687 | S. cerevisiae deletion strains, locus YLR320W, strain mms22, stronger effect = lower value 0.0873 | S. cerevisiae deletion strains, locus YLR330W, strain CHS5, stronger effect = lower value 0.0555 | S. cerevisiae deletion strains, locus YLR342W, strain FKS1 (second series), stronger effect = lower value 0.0854 | S. cerevisiae deletion strains, locus YLR342W, strain FKS1, stronger effect = lower value 0.0648 | S. cerevisiae deletion strains, locus YLR357W, strain rsc2, stronger effect = lower value 0.273 | S. cerevisiae deletion strains, locus YLR370C, strain arc18, stronger effect = lower value 0.108 | S. cerevisiae deletion strains, locus YLR371W, strain rom2, stronger effect = lower value 0.0629 | S. cerevisiae deletion strains, locus YLR384C, strain iki3, stronger effect = lower value 0.118 | S. cerevisiae deletion strains, locus YLR418C, strain cdc73, stronger effect = lower value 0.098 | S. cerevisiae deletion strains, locus YML016C, strain PPZ1, stronger effect = lower value 0.0858 | S. cerevisiae deletion strains, locus YML032C, strain rad52, stronger effect = lower value 0.0693 | S. cerevisiae deletion strains, locus YML120C, strain ndi1, stronger effect = lower value 0.0588 | S. cerevisiae deletion strains, locus YML124C, strain tub3, stronger effect = lower value 0.0644 | S. cerevisiae deletion strains, locus YMR058W, strain fet3, stronger effect = lower value 0.131 | S. cerevisiae deletion strains, locus YMR078C, strain ctf18, stronger effect = lower value 0.071 | S. cerevisiae deletion strains, locus YMR125W, strain sto1, stronger effect = lower value 0.0949 | S. cerevisiae deletion strains, locus YMR129W, stronger effect = lower value 0.0627 | S. cerevisiae deletion strains, locus YMR205C, strain PFK2, stronger effect = lower value 0.102 | S. cerevisiae deletion strains, locus YMR223W, strain ubp8, stronger effect = lower value 0.066 | S. cerevisiae deletion strains, locus YMR231W, strain pep5, stronger effect = lower value 0.085 | S. cerevisiae deletion strains, locus YMR263W, strain SAP30, stronger effect = lower value 0.0643 | S. cerevisiae deletion strains, locus YMR307W, strain GAS1, stronger effect = lower value 0.145 | S. cerevisiae deletion strains, locus YNL067W, strain RPL9B, stronger effect = lower value 0.0779 | S. cerevisiae deletion strains, locus YNL071W, strain lat1, stronger effect = lower value 0.0636 | S. cerevisiae deletion strains, locus YNL128W, strain TEP1, stronger effect = lower value 0.0892 | S. cerevisiae deletion strains, locus YNL153C, strain GIM3, stronger effect = lower value 0.0714 | S. cerevisiae deletion strains, locus YNL183C, strain NPR1, stronger effect = lower value -0.00267 | S. cerevisiae deletion strains, locus YNL209W, strain ssb2, stronger effect = lower value 0.0857 | S. cerevisiae deletion strains, locus YNL233W, strain BNI4, stronger effect = lower value 0.056 | S. cerevisiae deletion strains, locus YNL248C, strain rpa49, stronger effect = lower value 0.109 | S. cerevisiae deletion strains, locus YNL250W, strain rad50, stronger effect = lower value 0.0758 | S. cerevisiae deletion strains, locus YNL271C, strain bni1, stronger effect = lower value 0.0676 | S. cerevisiae deletion strains, locus YNL298W, strain CLA4, stronger effect = lower value 0.0642 | S. cerevisiae deletion strains, locus YNL307C, strain MCK1, stronger effect = lower value 0.0664 | S. cerevisiae deletion strains, locus YNL322C, strain KRE1 (second series), stronger effect = lower value 0.0828 | S. cerevisiae deletion strains, locus YNL322C, strain KRE1, stronger effect = lower value 0.0618 | S. cerevisiae deletion strains, locus YNR049C, strain mso1, stronger effect = lower value 0.109 | S. cerevisiae deletion strains, locus YNR052C, strain pop2, stronger effect = lower value 0.0645 | S. cerevisiae deletion strains, locus YOL006C, strain TOP1, stronger effect = lower value 0.0992 | S. cerevisiae deletion strains, locus YOL012C, strain htz1 0.176 | S. cerevisiae deletion strains, locus YOL147C, strain pex11, stronger effect = lower value 0.0563 | S. cerevisiae deletion strains, locus YOR001W, strain rrp6, stronger effect = lower value 0.0685 | S. cerevisiae deletion strains, locus YOR061W, strain CKA2, stronger effect = lower value 0.0631 | S. cerevisiae deletion strains, locus YOR069W, strain VPS5, stronger effect = lower value 0.0593 | S. cerevisiae deletion strains, locus YOR070C, strain gyp1, stronger effect = lower value 0.0618 | S. cerevisiae deletion strains, locus YOR080W, strain dia2, stronger effect = lower value 0.0748 | S. cerevisiae deletion strains, locus YOR083W, strain WHI5, stronger effect = lower value 0.0694 | S. cerevisiae deletion strains, locus YOR106W, strain vam3, stronger effect = lower value 0.0658 | S. cerevisiae deletion strains, locus YOR136W, strain idh2, stronger effect = lower value 0.0708 | S. cerevisiae deletion strains, locus YOR144C, strain elg1, stronger effect = lower value 0.0576 | S. cerevisiae deletion strains, locus YOR184W, strain ser1, stronger effect = lower value 0.0699 | S. cerevisiae deletion strains, locus YOR231W, strain MKK1, stronger effect = lower value 0.123 | S. cerevisiae deletion strains, locus YOR265W, strain rbl2, stronger effect = lower value 0.0619 | S. cerevisiae deletion strains, locus YOR270C, strain vph1, stronger effect = lower value 0.101 | S. cerevisiae deletion strains, locus YOR290C, strain snf2, stronger effect = lower value 0.0874 | S. cerevisiae deletion strains, locus YOR316C, strain cot1, stronger effect = lower value 0.0588 | S. cerevisiae deletion strains, locus YPL051W, strain arl3, stronger effect = lower value 0.0629 | S. cerevisiae deletion strains, locus YPL055C, strain LGE1, stronger effect = lower value 0.0724 | S. cerevisiae deletion strains, locus YPL078C, strain atp4, stronger effect = lower value 0.0851 | S. cerevisiae deletion strains, locus YPL106C, strain sse1, stronger effect = lower value 0.107 | S. cerevisiae deletion strains, locus YPL240C, strain hsp82, stronger effect = lower value 0.0585 | S. cerevisiae deletion strains, locus YPL241C, strain CIN2, stronger effect = lower value 0.0663 | S. cerevisiae deletion strains, locus YPL256C, strain CLN2, stronger effect = lower value 0.114 | S. cerevisiae deletion strains, locus YPR119W, strain clb2, stronger effect = lower value 0.0612 | S. cerevisiae deletion strains, locus YPR141C, strain kar3, stronger effect = lower value 0.0922 | S. cerevisiae deletion strains, locus YPR163C, strain tif3, stronger effect = lower value 0.07 | S. cerevisiae deletion strains, locus YPR167C, strain met16, stronger effect = lower value 0.0608 | S. cerevisiae deletion strains, strain wtn01, stronger effect = lower value 0.065 | S. cerevisiae strains, strain wild type, stronger effect = lower value 0.051
